From PubChem BioAssay (EPA / NIEHS)
Some compounds were tested as several samples or in several runs, with calls that do not always agree. Active and inactive are the calls of the source. Rule for the calls: active = hit-call score of the fitted dose curve at least 0.9, where 1 is the maximum; inactive = score below 0.9.

Assays:
Conditions in all cases: mRNA level, 48 h; actives raise or lower the signal
[1] = read-out: Cytochrome P450 4A22 (Homo sapiens) (UniProt Q5TCH4); assay: LTEA_HepaRG_CYP4A22: Life Technologies and Expression Analysis (LTEA) Assay for Cytochrome P450 4A22 (CYP4A22) using HepaRG (AID 2283495)
How it was run: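 Cryopreserved HepaRG cells, plated and cultured 48 h, then switched to serum-free induction medium and treated 48 h (duplicates, up to 100 uM, half-log steps, 0.5% DMSO). Expression change of CYP4A22 was fitted bidirectionally against vehicle.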

[2] = read-out: Cytochrome P450 7A1 (Homo sapiens) (UniProt P22680); assay: LTEA_HepaRG_CYP7A1: Life Technologies and Expression Analysis (LTEA) Assay for Cytochrome P450 7A1 (CYP7A1) using HepaRG (AID 2283496)
How it was run: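 Gene expression endpoint in human HepaRG liver cells treated for 48 h with test chemicals (up to 100 uM, 0.5% DMSO). Values come from bidirectional concentration-response fitting versus DMSO.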

[3] = read-out: Glutathione S-Transferase (GSTA2), GSTA2 (gene 2939); assay: LTEA_HepaRG_GSTA2: Life Technologies and Expression Analysis (LTEA) Assay for Glutathione S-Transferase (GSTA2) using HepaRG (AID 2283497)
How it was run: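 HepaRG, 48 h dosing, 8-pt half-log CRC from 100 uM, 0.5% DMSO vehicle, n=2; RNA → Fluidigm TaqMan qRT-PCR; GSTA2 vs ACTB/GAPDH/POLR2A; gain/loss fit vs DMSO.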

[4] = read-out: Glutamate-cysteine ligase catalytic (GCLC), GCLC (gene 2729); assay: LTEA_HepaRG_GCLC: Life Technologies and Expression Analysis (LTEA) Assay for Glutamate-cysteine ligase catalytic (GCLC) using HepaRG (AID 2283498)
How it was run: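 Read-out is GCLC transcript level by Fluidigm-based TaqMan qRT-PCR, normalized to three housekeeping genes and fitted in both directions relative to 0.5% DMSO. Human HepaRG cells received chemicals for 48 h, up to 100 uM.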

[5] = read-out: growth arrest and DNA damage 45 (GADD45G), GADD45G (gene 10912); assay: LTEA_HepaRG_GADD45G: Life Technologies and Expression Analysis (LTEA) Assay for growth arrest and DNA damage 45 (GADD45G) using HepaRG (AID 2283499)
How it was run: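 Human hepatic HepaRG line treated 48 h with chemicals (eight concentrations, half-log steps from 100 uM); transcript induction or repression of GADD45G scored by qRT-PCR versus DMSO vehicle.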

[6] = read-out: Glutamate-cysteine ligase regulatory (GCLM), GCLM (gene 2730); assay: LTEA_HepaRG_GCLM: Life Technologies and Expression Analysis (LTEA) Assay for Glutamate-cysteine ligase regulatory (GCLM) using HepaRG (AID 2283500)
How it was run: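 Human liver HepaRG cultures receive test chemicals for 48 hours at up to 100 uM in 0.5% DMSO. GCLM expression is measured by qRT-PCR and analysed for increases or decreases against vehicle.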

[7] = read-out: Glutathione S-transferase M3 (GSTM3), GSTM3 (gene 2947); assay: LTEA_HepaRG_GSTM3: Life Technologies and Expression Analysis (LTEA) Assay for Glutathione S-transferase M3 (GSTM3) using HepaRG (AID 2283501)
How it was run: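 Changes in GSTM3 expression, an oxidative-stress marker, were scored by bidirectional curve fitting against 0.5% DMSO vehicle. Human HepaRG cultures received chemicals for 48 h in duplicate, highest concentration 100 uM with half-log dilutions.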

[8] = read-out: Heat shock 70 kDa protein 1 (HSPA1A), gene 3303; assay: LTEA_HepaRG_HSPA1A: Life Technologies and Expression Analysis (LTEA) Assay for Heat shock 70 kDa protein 1 (HSPA1A) using HepaRG (AID 2283502)
How it was run: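 HSPA1A induction in human HepaRG liver cells is measured after 48 h of chemical treatment (100 uM maximum, 0.5% DMSO vehicle). Expression comes from qRT-PCR normalized to endogenous controls.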

[9] = read-out: Hypoxia-inducible factor 1-alpha (Homo sapiens) (UniProt Q16665); assay: LTEA_HepaRG_HIF1A: Life Technologies and Expression Analysis (LTEA) Assay for Hypoxia-inducible factor 1 (HIF1A) Trancription factor using HepaRG (AID 2283503);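 note: HIF1A transcript by TaqMan qRT-PCR normalized to ACTB GAPDH and POLR2A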
How it was run: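 HepaRG, 48 h exposure, 8-pt half-log series from 100 uM, 0.5% DMSO vehicle, duplicates. Readout: HIF1A transcript by qRT-PCR (Fluidigm array), housekeeping-normalised. Bidirectional curve fit vs DMSO baseline.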

[10] = read-out: 3-Hydroxy-3-Methylglutaryl-CoA Synthase 2 (HMGCS2), HMGCS2 (gene 3158); assay: LTEA_HepaRG_HMGCS2: Life Technologies and Expression Analysis (LTEA) Assay for 3-Hydroxy-3-Methylglutaryl-CoA Synthase 2 (HMGCS2) using HepaRG (AID 2283504)
How it was run: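 Expression of HMGCS2 in human HepaRG liver cells is measured by qRT-PCR 48 h after dosing (highest 100 uM, half-log series, 0.5% DMSO). Values come from bidirectional concentration-response fitting with DMSO as baseline.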

[11] = read-out: HGF (gene 3082); assay: LTEA_HepaRG_HGF: Life Technologies and Expression Analysis (LTEA) Assay for Hepatocyte Growth Facto (HGF) using HepaRG (AID 2283505)
How it was run: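 Gain or loss of HGF mRNA in human HepaRG liver cells after 48 h chemical exposure; eight concentrations up to 100 uM with 0.5% DMSO vehicle, quantified by TaqMan qRT-PCR.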

[12] = read-out: Insulin Like Growth Factor 1 (IGF1), IGF1 (gene 3479); assay: LTEA_HepaRG_IGF1: Life Technologies and Expression Analysis (LTEA) Assay for Insulin Like Growth Factor 1 (IGF1) using HepaRG (AID 2283506)
How it was run: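 Using human HepaRG liver cells, IGF1 transcript induction or suppression is measured 48 h after dosing across eight concentrations capped at 100 uM. Values derive from bidirectional concentration-response fitting with DMSO as baseline.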

[13] = read-out: Intercellular Adhesion Molecule 1 (ICAM1), ICAM1 (gene 3383); assay: LTEA_HepaRG_ICAM1: Life Technologies and Expression Analysis (LTEA) Assay for Intercellular Adhesion Molecule 1 (ICAM1) using HepaRG (AID 2283507)
How it was run: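 Gain or loss of transcript in HepaRG hepatic cells is quantified by qRT-PCR after 48 h chemical exposure (up to 100 uM, half-log steps), with DMSO as baseline.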

[14] = read-out: Interleukin 6 (IL6), IL6 (gene 3569); assay: LTEA_HepaRG_IL6: Life Technologies and Expression Analysis (LTEA) Assay for Interleukin 6 (IL6) using HepaRG (AID 2283509)
How it was run: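 HepaRG, ~100,000 cells/well, 48 h pre-culture; serum-free induction medium; cmpd 8-pt half-log from 100 uM, 0.5% DMSO, duplicate, 48 h. Lysis in RLT, TaqMan qRT-PCR; gain or loss vs DMSO.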

[15] = read-out: Interleukin 6 Receptor (IL6R), IL6R (gene 3570); assay: LTEA_HepaRG_IL6R: Life Technologies and Expression Analysis (LTEA) Assay for Interleukin 6 Receptor (IL6R) using HepaRG (AID 2283510);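 for AC50: differentiated human HepaRG liver cells in serum-free induction medium; TaqMan qRT-PCR signal normalized to ACTB GAPDH and POLR2A housekeeping genes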
How it was run: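 Concentration-response in human liver HepaRG cells: eight concentrations from 100 uM downward by half-logs, 48 h exposure, 0.5% DMSO vehicle. IL6R mRNA change measured by qRT-PCR and fitted in both directions relative to vehicle.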

[16] = read-out: Potassium channel subfamily K member 1 (KCNK1), KCNK1 (gene 3775); assay: LTEA_HepaRG_KCNK1: Life Technologies and Expression Analysis (LTEA) Assay for Potassium channel subfamily K member 1 (KCNK1) using HepaRG (AID 2283511)
How it was run: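 Gain or loss of KCNK1 mRNA is the read-out, quantified by qRT-PCR against three housekeeping genes after 48 h chemical treatment of human HepaRG liver cells. Concentrations ran from 100 uM downward in half-log steps, vehicle 0.5% DMSO.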

[17] = read-out: Keratin 19 (KRT19), KRT19 (gene 3880); assay: LTEA_HepaRG_KRT19: Life Technologies and Expression Analysis (LTEA) Assay for Keratin 19 (KRT19) using HepaRG (AID 2283512)
How it was run: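 Gene-expression endpoint in the human liver line HepaRG after 48 h exposure to up to 100 uM test chemical with 0.5% DMSO vehicle; KRT19 mRNA by qRT-PCR, analyzed bidirectionally versus DMSO.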

[18] = read-out: JUN Transcription Factor, JUN (gene 3725); assay: LTEA_HepaRG_JUN: Life Technologies and Expression Analysis (LTEA) Assay for JUN Transcription Factor using HepaRG (AID 2283513)
How it was run: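 Human HepaRG liver cells receive test chemicals in 0.5% DMSO for 48 h across an eight-point range topping at 100 uM. Expression changes in JUN are scored in both directions against the DMSO vehicle.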

[19] = read-out: Lipase C (LIPC), LIPC (gene 3990); assay: LTEA_HepaRG_LIPC: Life Technologies and Expression Analysis (LTEA) Assay for Lipase C (LIPC) using HepaRG (AID 2283514)
How it was run: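 Read-out is LIPC transcript level by TaqMan qRT-PCR, normalized to three housekeeping genes, after 48 h chemical treatment of human HepaRG liver cells. Curves span eight concentrations topping at 100 uM; activity in either direction scored relative to 0.5% DMSO.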

[20] = read-out: Insulin-like growth factor-binding protein 1 (IGFBP1), IGFBP1 (gene 3484); assay: LTEA_HepaRG_IGFBP1: Life Technologies and Expression Analysis (LTEA) Assay for Insulin-like growth factor-binding protein 1 (IGFBP1) using HepaRG (AID 2283508)
How it was run: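 mRNA induction or loss was quantified by qRT-PCR after 48 h chemical exposure of human HepaRG cells, with 0.5% DMSO as vehicle and baseline. Concentration-response over eight points up to 100 uM.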

Measured: AC50

Chain of Hypoxia-inducible factor 1-alpha (Homo sapiens) (Q16665 whole entry, looked up): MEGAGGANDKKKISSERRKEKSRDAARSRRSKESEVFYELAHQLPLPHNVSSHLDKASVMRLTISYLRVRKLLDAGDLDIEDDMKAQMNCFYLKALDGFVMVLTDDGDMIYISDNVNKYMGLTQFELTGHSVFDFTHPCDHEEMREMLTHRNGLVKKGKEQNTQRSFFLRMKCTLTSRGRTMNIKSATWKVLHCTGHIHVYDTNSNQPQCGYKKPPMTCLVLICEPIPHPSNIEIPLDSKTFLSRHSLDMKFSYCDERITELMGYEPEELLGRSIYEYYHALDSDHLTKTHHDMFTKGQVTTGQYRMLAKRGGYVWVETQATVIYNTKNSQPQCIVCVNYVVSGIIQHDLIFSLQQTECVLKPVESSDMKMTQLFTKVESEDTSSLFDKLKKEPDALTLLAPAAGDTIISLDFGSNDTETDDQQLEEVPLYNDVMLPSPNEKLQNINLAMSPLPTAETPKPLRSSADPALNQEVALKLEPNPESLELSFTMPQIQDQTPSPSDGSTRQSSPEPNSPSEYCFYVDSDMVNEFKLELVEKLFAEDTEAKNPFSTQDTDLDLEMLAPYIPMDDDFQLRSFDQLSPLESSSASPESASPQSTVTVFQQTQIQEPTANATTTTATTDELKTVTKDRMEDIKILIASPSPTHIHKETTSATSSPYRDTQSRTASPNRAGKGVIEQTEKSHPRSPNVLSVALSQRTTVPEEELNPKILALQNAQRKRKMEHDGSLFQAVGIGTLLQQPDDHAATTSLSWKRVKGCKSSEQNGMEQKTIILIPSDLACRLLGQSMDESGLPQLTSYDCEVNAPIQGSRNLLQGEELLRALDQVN

Oc1ccc(C(c2ccc(O)cc2)C(Cl)(Cl)Cl)cc1
active: [3] 78.2 µM | [4] 77.2 µM | [5] 78.9 µM | [8] 94.5 µM | [9] 79.5 µM | [10] 92.8 µM | [11] 83.7 µM | [13] 79.3 µM | [14] 77.1 µM | [15] 87.8 µM | [17] 50 µM | [18] 91.7 µM | [19] 78.8 µM
inactive: [1] | [2] | [6] | [7] | [12] | [16]

COC(=O)CSc1cc(N=c2sc(=O)n3n2CCCC3)c(F)cc1Cl
inactive: [1] | [2] | [3] | [4] | [5] | [6] | [7] | [8] | [9] | [10] | [11] | [12] | [13] | [20] | [14] | [15] | [16] | [17] | [18] | [19]

CC(C)(c1ccc(O)cc1)c1ccc(O)cc1
active: [8] 0.0172 µM
inactive: [1] | [2] | [3] | [4] | [5] | [6] | [7] | [8] | [9] | [10] | [11] | [12] | [13] | [20] | [14] | [15] | [16] | [17] | [18] | [19]

CCOC(=O)COc1cc(-n2ncc(C(F)(F)F)c(C)c2=O)c(F)cc1Cl
inactive: [1] | [2] | [3] | [4] | [5] | [6] | [7] | [8] | [9] | [10] | [11] | [12] | [13] | [20] | [14] | [15] | [16] | [17] | [18] | [19]

c1ccc2[nH]c(-c3cscn3)nc2c1
active: [4] 50 µM | [20] 29 µM | [17] 35.2 µM
inactive: [1] | [2] | [3] | [5] | [6] | [7] | [8] | [9] | [10] | [11] | [12] | [13] | [14] | [15] | [16] | [18] | [19]
